Measured values published in PubChem BioAssay (EPA / NIEHS).
Results filed as inconclusive are left out. Some structures have more than one record in an assay (separate samples or runs), and their calls can disagree. Calls of active or inactive are those of the source. How the source made its calls, unless noted: active means hit-call score of the fitted dose curve at least 0.9, where 1 is the maximum; inconclusive means response in the unintended direction; inactive means score below 0.9.

Columns and labels:
[1] = biological target: human Peroxisome Proliferator-activated Receptor delta (PPARd), PPARD (gene 5467) (UniProt Q03181); test: ATG_PPARd_TRANS: Attagene TRANS-FACTORIAL HepG2 Assay for human Peroxisome Proliferator-activated Receptor delta (PPARd) (AID 2283002)
Method in brief: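 Fluorescence from capillary electrophoresis of labelled RT-PCR reporter fragments gives the signal; DMSO sets baseline. Cells: HepG2 transiently carrying GAL4-UAS reporter units plus chimeric nuclear receptor-Gal4 proteins, exposed to chemicals for 24 h.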

[2] = read-out: Intercellular Adhesion Molecule 1 (ICAM1), ICAM1 (gene 3383); test: BSK_3C_ICAM1: BioMAP Diversity Plus: 3C Assay for Intercellular Adhesion Molecule 1 (ICAM1) Biomarker Activity (AID 2283003; active means hit-call score of the fitted dose curve at least 0.9, where 1 is the maximum; inactive means score below 0.9); conditions: primary human endothelial cells (HUVEC); actives raise or lower the signal
Method in brief: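 Human vascular endothelial primary cells, 3C conditions, 24 h treatment. ICAM-1 by ELISA.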

[3] = biological target: Nuclear receptor subfamily 1 group I member 2 (Homo sapiens) (UniProt O75469); test: ATG_PXR_TRANS: Attagene TRANS-FACTORIAL HepG2 Assay for human Pregnane X Receptor (PXR) (AID 2283008)
Method in brief: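 HepG2 cells transiently transfected with multiple reporter units, here a PXR-GAL4 chimera driving a GAL4-UAS reporter; 24 h compound exposure. Reporter mRNA measured by RT-PCR, FAM labelling and capillary electrophoresis; gain of signal fitted against DMSO baseline.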

[4] = biological target: human Retinoic Acid Receptor gamma (RARg), RARG (gene 5916) (UniProt P13631); test: ATG_RARg_TRANS: Attagene TRANS-FACTORIAL HepG2 Assay for human Retinoic Acid Receptor gamma (RARg) (AID 2283009)
Method in brief: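 HepG2, RARg-GAL4 TRANS system, 24 h exposure; reporter mRNA by RT-PCR + CE fluorescence; increase over DMSO.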

[5] = biological target: Retinoic acid receptor RXR-alpha (Homo sapiens) (UniProt P19793); test: ATG_RXRa_TRANS: Attagene TRANS-FACTORIAL HepG2 Assay for human Retinoid X Receptor alpha (RXRa) (AID 2283012)
Method in brief: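 Cells (HepG2) carried transiently transfected GAL4-responsive reporter units. Following a 24 h chemical incubation, reporter mRNA induction was read via RT-PCR fragment analysis; DMSO served as negative control and baseline.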

[6] = read-out: E-selectin (Homo sapiens) (UniProt P16581); test: BSK_3C_Eselectin: BioMAP Diversity Plus: 3C Assay for Eselectin Biomarker Activity (AID 2283015; active means hit-call score of the fitted dose curve at least 0.9, where 1 is the maximum; inactive means score below 0.9); conditions: primary human endothelial cells (HUVEC); actives raise or lower the signal
Method in brief: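 HUVEC, 3C stimulation; compound exposure 24 h; E-selectin by ELISA; gain- or loss-of-signal fitted bidirectionally vs DMSO baseline.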

[7] = read-out: Interleukin-1 alpha (IL1a), IL1A (gene 3552); test: BSK_BE3C_IL1a: BioMAP Diversity Plus: BE3C Assay for Interleukin-1 alpha (IL1a) Biomarker Activity (AID 2283016; active means hit-call score of the fitted dose curve at least 0.9, where 1 is the maximum; inactive means score below 0.9); conditions: primary human bronchial epithelial cells; actives raise or lower the signal
Method in brief: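 Cultures of primary human bronchial epithelial cells receive test chemical. After 24 h, IL-1a is quantified by ELISA, while parallel wells are fixed in TCA and SRB-stained for total protein. Changes in either direction are fitted relative to DMSO.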

[8] = read-out: Monocyte Chemoattractant Protein-1 (MCP1), CCL2 (gene 6347); test: BSK_3C_MCP1: BioMAP Diversity Plus: 3C Assay for Monocyte Chemoattractant Protein-1 (MCP1) Biomarker Activity (AID 2283017; active means hit-call score of the fitted dose curve at least 0.9, where 1 is the maximum; inactive means score below 0.9); conditions: primary human endothelial cells (HUVEC); actives raise or lower the signal
Method in brief: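 HUVEC, 3C system; 24 h chemical exposure; MCP-1 by ELISA; bidirectional curve fit vs DMSO baseline.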

[9] = read-out: Human Leukocyte Antigen - DR isotype (HLADR), HLA-DRA (gene 3122); test: BSK_3C_HLADR: BioMAP Diversity Plus: 3C Assay for Human Leukocyte Antigen - DR isotype (HLADR) Biomarker Activity (AID 2283019; active means hit-call score of the fitted dose curve at least 0.9, where 1 is the maximum; inactive means score below 0.9); conditions: primary human endothelial cells (HUVEC); actives raise or lower the signal
Method in brief: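 HUVEC, 3C stimulation, 24 h post-dose; HLA-DR by ELISA; bidirectional curve fit vs DMSO baseline; gain or loss of signal scored.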

[10] = read-out: Interleukin-8 (IL8), CXCL8 (gene 3576); test: BSK_3C_IL8: BioMAP Diversity Plus: 3C Assay for Interleukin-8 (IL8) Biomarker Activity (AID 2283020; active means hit-call score of the fitted dose curve at least 0.9, where 1 is the maximum; inactive means score below 0.9); conditions: primary human endothelial cells (HUVEC); actives raise or lower the signal
Method in brief: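 Human vascular endothelial cells (umbilical vein) in the 3C system; IL-8 level detected by ELISA at 24 h post-dose, with DMSO as baseline.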

[11] = read-out: Monokine induced gamma interferon (MIG), CXCL9 (gene 4283); test: BSK_3C_MIG: BioMAP Diversity Plus: 3C Assay for Monokine induced gamma interferon (MIG) Biomarker Activity (AID 2283021; active means hit-call score of the fitted dose curve at least 0.9, where 1 is the maximum; inactive means score below 0.9;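 on AC50: MIG protein level measured by immunoassay in the treated endothelial cultures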); conditions: primary human endothelial cells (HUVEC); actives raise or lower the signal
Method in brief: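 After 24 h of treatment, human umbilical vein endothelial cultures (3C system) had their MIG biomarker level determined by ELISA, with DMSO serving as negative control.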

[12] = biological target: human Vitamin D Receptor (VDR), VDR (gene 7421) (UniProt P11473); test: ATG_VDR_TRANS: Attagene TRANS-FACTORIAL HepG2 Assay for human Vitamin D Receptor (VDR) (AID 2283022)
Method in brief: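 RT-PCR/capillary electrophoresis read-out of reporter mRNA induction in transiently transfected HepG2; 24 h dosing; chimeric NR-Gal4 (TRANS format); gain-of-signal fit against DMSO baseline.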

[13] = biological target: human Thyroid Receptor alpha (THRa1), THRA (gene 7067) (UniProt P10827); test: ATG_THRa1_TRANS: Attagene TRANS-FACTORIAL HepG2 Assay for human Thyroid Receptor alpha (THRa1) (AID 2283014)
Method in brief: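 Transient HepG2 transfection, NR-Gal4 chimera driving GAL4-UAS reporters; 24 h compound exposure; total RNA, oligo(dT) RT, PCR, fluorescent primer extension, capillary electrophoresis. Upward direction vs DMSO control.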

[14] = biological target: Retinoic acid receptor alpha (Homo sapiens) (UniProt P10276); test: ATG_RARa_TRANS: Attagene TRANS-FACTORIAL HepG2 Assay for human Retinoic Acid Receptor alpha (RARa) (AID 2283005)
Method in brief: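 HepG2 transiently transfected with multiplex GAL4-UAS reporter units including a human RARa–GAL4 chimera; 24 h compound exposure. Reporter mRNA quantified by RT-PCR, 6-FAM labeling and capillary electrophoresis; gain of signal versus DMSO.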

[15] = biological target: human RAR-related Orphan Receptor beta (RORb), RORB (gene 6096) (UniProt Q92753); test: ATG_RORb_TRANS: Attagene TRANS-FACTORIAL HepG2 Assay for human RAR-related Orphan Receptor beta (RORb) (AID 2283010)
Method in brief: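 In this TRANS-format test, human HepG2 cells express chimeric NR-Gal4 fusion proteins driving GAL4-UAS reporters. After 24 h dosing, reporter transcripts are measured by fluorescent RT-PCR/capillary electrophoresis, with DMSO as negative control.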

[16] = biological target: human Retinoid X Receptor beta (RXRb), RXRB (gene 6257) (UniProt P28702); test: ATG_RXRb_TRANS: Attagene TRANS-FACTORIAL HepG2 Assay for human Retinoid X Receptor beta (RXRb) (AID 2283013)
Method in brief: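 Multiplexed TRANS reporter assay in HepG2; 24 h dosing; reporter mRNA by RT-PCR/CE fluorescence; gain-of-signal relative to DMSO.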

[17] = biological target: Peroxisome proliferator-activated receptor gamma (Homo sapiens) (UniProt P37231); test: ATG_PPARg_TRANS: Attagene TRANS-FACTORIAL HepG2 Assay for human Peroxisome Proliferator-activated Receptor-gamma (PPARg) (AID 2283007)
Method in brief: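 Twenty-four hours after chemical dosing of transiently transfected HepG2 cells, isolated RNA was converted to cDNA, reporter sequences amplified and 6-FAM-labelled, then HpaI-digested and analysed by capillary electrophoresis. Signal increase against DMSO was fitted.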

[18] = biological target: human RAR-related Orphan Receptor gamma (RORg), RORC (gene 6097) (UniProt P51449); test: ATG_RORg_TRANS: Attagene TRANS-FACTORIAL HepG2 Assay for human RAR-related Orphan Receptor gamma (RORg) (AID 2283011)
Method in brief: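 Transient MRTU transfection of HepG2 (TRANS format, exogenous NR-Gal4 chimera). 24 h dosing. Total RNA → oligo(dT) RT → PCR → 6-FAM labelling → HpaI cut → CE. Gain vs DMSO.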

[19] = read-out: Monocyte Chemoattractant Protein-1 (MCP1), CCL2 (gene 6347); test: BSK_4H_MCP1: BioMAP Diversity Plus: 4H Assay for Monocyte Chemoattractant Protein-1 (MCP1) Biomarker Activity (AID 2283018; active means hit-call score of the fitted dose curve at least 0.9, where 1 is the maximum; inactive means score below 0.9); conditions: primary human endothelial cells (HUVEC); actives raise or lower the signal
Method in brief: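 Readout: MCP-1 ELISA on compound-treated HUVEC, sampled 24 h post-dosing. Baseline and negative control DMSO; bidirectional fit. Overt toxicity checked alongside by sulforhodamine B protein staining at time of biomarker measurement.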

[20] = BSK_3C_Proliferation: Cell Proliferation Assessment in the BioMAP Diversity Plus: 3C Assay (AID 2283006; active means hit-call score of the fitted dose curve at least 0.9, where 1 is the maximum; inactive means score below 0.9); conditions: primary human endothelial cells (HUVEC)
Method in brief: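 Proliferation of human vascular endothelial primary cells after 48 h dosing, quantified as SRB-stained protein at 560 nm relative to DMSO.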

Measured: AC50

human Retinoic Acid Receptor gamma (RARg), RARG (gene 5916), sequence (P13631 whole entry, looked up, the tested form may be a part): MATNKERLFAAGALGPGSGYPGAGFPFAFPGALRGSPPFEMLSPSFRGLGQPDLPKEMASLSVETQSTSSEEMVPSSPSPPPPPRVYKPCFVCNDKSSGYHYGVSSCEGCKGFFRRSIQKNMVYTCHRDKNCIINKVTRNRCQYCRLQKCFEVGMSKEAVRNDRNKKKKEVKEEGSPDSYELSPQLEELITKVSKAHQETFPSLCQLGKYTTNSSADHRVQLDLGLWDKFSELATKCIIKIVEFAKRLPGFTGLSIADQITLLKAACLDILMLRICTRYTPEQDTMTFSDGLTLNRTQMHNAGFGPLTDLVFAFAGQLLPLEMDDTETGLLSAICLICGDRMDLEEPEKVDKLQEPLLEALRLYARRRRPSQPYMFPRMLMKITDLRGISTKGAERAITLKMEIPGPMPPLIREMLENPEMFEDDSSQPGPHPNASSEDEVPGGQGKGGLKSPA
Peroxisome proliferator-activated receptor gamma (Homo sapiens), sequence (P37231 whole entry, looked up): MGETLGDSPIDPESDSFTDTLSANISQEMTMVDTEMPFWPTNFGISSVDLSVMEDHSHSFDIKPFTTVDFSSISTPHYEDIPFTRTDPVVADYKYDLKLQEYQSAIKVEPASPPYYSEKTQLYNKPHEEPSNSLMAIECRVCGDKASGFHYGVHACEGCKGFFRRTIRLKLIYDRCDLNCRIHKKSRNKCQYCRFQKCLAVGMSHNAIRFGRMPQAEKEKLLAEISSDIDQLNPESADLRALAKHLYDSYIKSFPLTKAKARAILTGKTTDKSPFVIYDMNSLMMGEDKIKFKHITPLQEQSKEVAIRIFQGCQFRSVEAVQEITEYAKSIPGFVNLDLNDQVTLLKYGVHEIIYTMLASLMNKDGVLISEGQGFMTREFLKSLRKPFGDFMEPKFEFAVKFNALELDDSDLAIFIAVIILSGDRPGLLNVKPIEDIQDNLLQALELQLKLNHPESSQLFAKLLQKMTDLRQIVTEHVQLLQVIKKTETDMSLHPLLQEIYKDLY
Nuclear receptor subfamily 1 group I member 2 (Homo sapiens), sequence (O75469 whole entry, looked up, the tested form may be a part): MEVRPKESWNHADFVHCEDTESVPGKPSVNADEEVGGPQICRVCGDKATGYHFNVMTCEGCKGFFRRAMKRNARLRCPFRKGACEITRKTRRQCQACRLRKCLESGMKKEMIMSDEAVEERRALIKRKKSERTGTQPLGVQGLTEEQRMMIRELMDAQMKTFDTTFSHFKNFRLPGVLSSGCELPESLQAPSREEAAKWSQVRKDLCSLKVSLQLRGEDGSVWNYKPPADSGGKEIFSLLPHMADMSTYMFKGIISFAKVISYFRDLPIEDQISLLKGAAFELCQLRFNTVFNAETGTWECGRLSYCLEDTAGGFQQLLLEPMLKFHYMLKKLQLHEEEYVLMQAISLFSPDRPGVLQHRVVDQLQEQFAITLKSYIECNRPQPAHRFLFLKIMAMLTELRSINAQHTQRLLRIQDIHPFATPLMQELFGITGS
human Thyroid Receptor alpha (THRa1), THRA (gene 7067), sequence (P10827 whole entry, looked up, the tested form may be a part): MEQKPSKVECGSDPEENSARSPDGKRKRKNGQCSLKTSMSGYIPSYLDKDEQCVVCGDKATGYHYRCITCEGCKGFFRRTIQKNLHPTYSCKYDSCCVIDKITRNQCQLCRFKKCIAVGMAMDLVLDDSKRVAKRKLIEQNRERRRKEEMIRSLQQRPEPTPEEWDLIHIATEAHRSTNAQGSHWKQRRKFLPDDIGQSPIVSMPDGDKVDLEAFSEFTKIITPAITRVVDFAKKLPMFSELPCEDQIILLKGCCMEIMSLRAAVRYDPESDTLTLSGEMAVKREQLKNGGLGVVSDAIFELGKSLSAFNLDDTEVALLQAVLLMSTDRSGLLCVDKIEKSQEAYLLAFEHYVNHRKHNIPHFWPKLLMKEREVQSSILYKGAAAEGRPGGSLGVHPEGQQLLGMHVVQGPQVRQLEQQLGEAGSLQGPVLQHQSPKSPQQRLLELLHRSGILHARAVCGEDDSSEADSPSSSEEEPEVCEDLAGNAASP
E-selectin (Homo sapiens), sequence (P16581 whole entry, looked up): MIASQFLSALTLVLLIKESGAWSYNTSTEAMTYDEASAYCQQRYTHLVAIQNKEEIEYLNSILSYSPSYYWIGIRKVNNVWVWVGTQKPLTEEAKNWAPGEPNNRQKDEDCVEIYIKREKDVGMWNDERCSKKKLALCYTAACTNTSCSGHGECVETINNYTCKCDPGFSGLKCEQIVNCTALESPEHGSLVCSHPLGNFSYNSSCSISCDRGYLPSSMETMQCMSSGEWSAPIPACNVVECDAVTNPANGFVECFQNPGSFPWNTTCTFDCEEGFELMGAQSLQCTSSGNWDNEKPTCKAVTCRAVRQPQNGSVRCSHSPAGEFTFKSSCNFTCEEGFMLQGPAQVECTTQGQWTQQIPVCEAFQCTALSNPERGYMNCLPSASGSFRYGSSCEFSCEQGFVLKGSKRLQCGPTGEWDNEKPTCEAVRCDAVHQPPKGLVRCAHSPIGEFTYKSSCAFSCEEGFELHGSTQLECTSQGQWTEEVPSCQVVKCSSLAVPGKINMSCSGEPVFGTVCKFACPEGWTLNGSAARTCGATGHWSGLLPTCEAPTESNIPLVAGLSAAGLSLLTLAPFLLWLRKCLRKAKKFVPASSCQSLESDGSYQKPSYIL
Retinoic acid receptor RXR-alpha (Homo sapiens), sequence (P19793 whole entry, looked up, the tested form may be a part): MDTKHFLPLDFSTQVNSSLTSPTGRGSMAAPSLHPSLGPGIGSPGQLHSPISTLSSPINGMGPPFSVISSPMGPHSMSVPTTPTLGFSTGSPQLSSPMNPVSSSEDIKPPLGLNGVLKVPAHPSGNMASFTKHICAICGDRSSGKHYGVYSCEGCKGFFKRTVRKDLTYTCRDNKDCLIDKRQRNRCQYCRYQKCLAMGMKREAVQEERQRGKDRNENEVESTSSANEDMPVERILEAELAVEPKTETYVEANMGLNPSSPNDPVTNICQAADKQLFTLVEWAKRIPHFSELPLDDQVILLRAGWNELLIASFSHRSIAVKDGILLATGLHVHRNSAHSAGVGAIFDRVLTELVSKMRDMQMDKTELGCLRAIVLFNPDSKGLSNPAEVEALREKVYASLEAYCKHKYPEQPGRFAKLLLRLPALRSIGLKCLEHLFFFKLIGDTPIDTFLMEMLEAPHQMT
human Vitamin D Receptor (VDR), VDR (gene 7421), sequence (P11473 whole entry, looked up, the tested form may be a part): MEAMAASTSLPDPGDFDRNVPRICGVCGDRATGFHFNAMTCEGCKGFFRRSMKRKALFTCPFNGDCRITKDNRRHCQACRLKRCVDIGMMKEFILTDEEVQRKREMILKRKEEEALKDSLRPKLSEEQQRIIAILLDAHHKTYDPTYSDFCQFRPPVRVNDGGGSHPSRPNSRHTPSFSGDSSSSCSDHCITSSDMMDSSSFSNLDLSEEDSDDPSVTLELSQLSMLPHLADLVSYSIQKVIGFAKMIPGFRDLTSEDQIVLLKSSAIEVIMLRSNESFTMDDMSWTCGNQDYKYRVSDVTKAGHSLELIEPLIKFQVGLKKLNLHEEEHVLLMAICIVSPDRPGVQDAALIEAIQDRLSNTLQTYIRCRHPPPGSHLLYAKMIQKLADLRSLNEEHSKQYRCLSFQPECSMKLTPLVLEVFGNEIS
human RAR-related Orphan Receptor gamma (RORg), RORC (gene 6097), sequence (P51449 whole entry, looked up, the tested form may be a part): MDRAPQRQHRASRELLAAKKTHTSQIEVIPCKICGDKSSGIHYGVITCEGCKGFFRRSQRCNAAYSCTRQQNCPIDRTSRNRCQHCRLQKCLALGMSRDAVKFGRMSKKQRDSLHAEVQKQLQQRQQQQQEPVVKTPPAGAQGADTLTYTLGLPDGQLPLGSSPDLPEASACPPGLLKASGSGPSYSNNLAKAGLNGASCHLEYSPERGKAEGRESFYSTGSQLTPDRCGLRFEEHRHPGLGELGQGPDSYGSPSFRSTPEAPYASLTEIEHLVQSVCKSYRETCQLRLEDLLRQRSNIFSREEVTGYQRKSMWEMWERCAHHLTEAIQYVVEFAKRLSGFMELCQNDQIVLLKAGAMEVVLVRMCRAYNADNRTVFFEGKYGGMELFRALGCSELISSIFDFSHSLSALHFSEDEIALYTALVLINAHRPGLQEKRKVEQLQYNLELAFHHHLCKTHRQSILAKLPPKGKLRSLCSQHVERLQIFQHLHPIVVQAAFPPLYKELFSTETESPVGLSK
Retinoic acid receptor alpha (Homo sapiens), sequence (P10276 whole entry, looked up, the tested form may be a part): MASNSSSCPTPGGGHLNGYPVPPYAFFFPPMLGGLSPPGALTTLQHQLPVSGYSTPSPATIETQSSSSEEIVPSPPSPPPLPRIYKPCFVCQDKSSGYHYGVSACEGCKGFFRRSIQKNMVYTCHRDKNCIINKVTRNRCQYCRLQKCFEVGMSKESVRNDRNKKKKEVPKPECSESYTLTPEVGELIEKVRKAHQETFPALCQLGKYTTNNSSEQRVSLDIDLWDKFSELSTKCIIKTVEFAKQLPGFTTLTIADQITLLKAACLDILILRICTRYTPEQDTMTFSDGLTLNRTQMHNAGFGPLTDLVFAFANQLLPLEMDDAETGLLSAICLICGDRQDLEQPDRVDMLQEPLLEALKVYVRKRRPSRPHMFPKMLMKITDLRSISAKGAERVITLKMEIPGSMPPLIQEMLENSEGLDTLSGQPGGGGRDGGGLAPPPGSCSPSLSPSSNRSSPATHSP
human Peroxisome Proliferator-activated Receptor delta (PPARd), PPARD (gene 5467), sequence (Q03181 whole entry, looked up, the tested form may be a part): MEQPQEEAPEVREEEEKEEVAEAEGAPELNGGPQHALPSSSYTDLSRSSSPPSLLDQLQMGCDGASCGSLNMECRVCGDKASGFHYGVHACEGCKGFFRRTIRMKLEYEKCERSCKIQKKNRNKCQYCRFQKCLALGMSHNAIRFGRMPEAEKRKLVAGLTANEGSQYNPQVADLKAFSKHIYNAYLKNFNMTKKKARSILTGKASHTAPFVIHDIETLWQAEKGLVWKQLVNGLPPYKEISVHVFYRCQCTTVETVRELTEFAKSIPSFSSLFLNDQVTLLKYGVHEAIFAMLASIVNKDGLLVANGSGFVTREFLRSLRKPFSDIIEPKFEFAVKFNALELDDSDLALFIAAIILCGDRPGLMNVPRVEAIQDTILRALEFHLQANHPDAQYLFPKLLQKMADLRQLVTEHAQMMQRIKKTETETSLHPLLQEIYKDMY

Cc1cc(CCN2CCN(c3nsc4ccccc34)CC2)cc2c1NC(=O)CC2(C)C
active: [2] 38.3 µM | [3] 0.742 µM | [6] 30.9 µM | [7] 30.5 µM | [8] 30.7 µM | [9] 10.9 µM | [10] 33.1 µM | [11] 35.8 µM
inactive: [1] | [4] | [5] | [12]

CCCCOCCO
inactive: [2] | [13] | [6] | [7] | [8] | [10] | [11]

CC(O)C(=O)O (centres undefined)
inactive: [1] | [14] | [3] | [4] | [15] | [5] | [16] | [13] | [12]

CN1CCC[C@H]1c1cccnc1
not listed: [1] | [4] | [9] | [14] | [15] | [16] | [19] | [20]
inactive: all other assays above

Cc1ccc(S(=O)(=O)O)c(C)c1
inactive: [1] | [3] | [15] | [18] | [5] | [16] | [12]
active: [16] 58.6 µM

c1ccc2cc3c(ccc4ccccc43)cc2c1
not listed: [1] | [9] | [17] | [20]
inactive: all other assays above

Nc1cccc2c(N)cccc12
not listed: [9] | [14] | [17] | [18] | [20]
inactive: all other assays above

CC(=O)NC1(c2cccc(F)c2)CCN(CC[C@@]2(c3ccc(Cl)c(Cl)c3)CN(c3ccccc3)C(=O)CO2)CC1
active: [3] 8.59 µM | [5] 49.7 µM | [13] 59.9 µM | [6] 30.7 µM | [8] 23.5 µM | [9] 24.9 µM | [10] 17.8 µM
inactive: [1] | [4] | [7] | [11] | [12]

CCCCCCCCC(=O)O
active: [16] 65.3 µM
inactive: [2] | [20] | [3] | [4] | [5] | [16] | [6] | [7] | [8] | [19] | [9] | [10] | [11]

CC(O)CO (centres undefined)
not listed: [1] | [3] | [9] | [13] | [15] | [16]
inactive: all other assays above
